Measurements as given in PubChem BioAssay (NCATS).
Several values for one entry are separate records, joined by “and”; a condition that tells them apart may be missing. Identical values can stand only once. Values without a mark were called inactive.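 The calls were made as follows: active = compounds whose dose series gives a full or clear partial fitted curve of increased nuclear translocation; inconclusive = weak partial curve or effect only at the top dose; inactive = no dose-dependent translocation response.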
Potency is read from the fitted curve at half-maximal effect.

These compounds were tested against Glucocorticoid receptor (Homo sapiens) (UniProt P04150) (assay: GR-GFP Redistribution (AID 450)). Conditions: U2OS GR-GFP nuclear translocation, laser cytometry, 2 h.
Chain of Glucocorticoid receptor (Homo sapiens) (P04150 whole entry, looked up): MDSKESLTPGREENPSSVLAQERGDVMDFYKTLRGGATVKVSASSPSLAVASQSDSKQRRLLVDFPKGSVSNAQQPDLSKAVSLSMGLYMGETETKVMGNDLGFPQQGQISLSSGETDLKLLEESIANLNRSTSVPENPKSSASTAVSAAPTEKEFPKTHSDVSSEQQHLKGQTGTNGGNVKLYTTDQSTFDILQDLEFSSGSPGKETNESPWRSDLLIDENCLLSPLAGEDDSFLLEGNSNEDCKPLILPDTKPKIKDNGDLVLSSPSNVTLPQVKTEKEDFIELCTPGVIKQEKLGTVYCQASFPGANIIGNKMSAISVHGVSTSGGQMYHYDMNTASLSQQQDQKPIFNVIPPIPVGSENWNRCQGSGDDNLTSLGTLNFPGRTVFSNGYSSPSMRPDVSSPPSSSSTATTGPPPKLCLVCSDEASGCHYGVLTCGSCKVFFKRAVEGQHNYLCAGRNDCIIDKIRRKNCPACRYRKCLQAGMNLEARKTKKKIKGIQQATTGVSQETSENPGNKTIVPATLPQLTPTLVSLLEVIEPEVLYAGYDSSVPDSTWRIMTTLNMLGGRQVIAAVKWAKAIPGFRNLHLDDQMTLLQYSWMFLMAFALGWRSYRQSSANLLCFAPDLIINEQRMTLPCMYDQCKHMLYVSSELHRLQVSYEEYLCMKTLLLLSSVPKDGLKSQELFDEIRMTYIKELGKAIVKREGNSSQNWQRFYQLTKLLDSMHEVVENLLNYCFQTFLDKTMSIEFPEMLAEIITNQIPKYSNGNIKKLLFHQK
Excerpt: NIH Molecular Libraries Screening Centers Network [MLSCN]
NIH Chemical Genomics Center [NCGC]
The glucocorticoid receptor (GR) Redistribution assay (BioImage) enables the visualization of GR cytoplasmic to nuclear translocation by the use of a GR-GFP fusion. GR is normally cytosolic, however ligands such as dexamethasone, cause nuclear translocation where the protein binds to response elements and interacts with various co-factors to modulate transcription. Because both functional agonists and antagonists can induce nuclear translocation, this assay can detect ligands regardless of their effects on gene expression. GR-GFP expressing U20S cells were used here. Dexamethasone was the positive control for translocation and data normalization. Detection of nuclear translocation was performed in 1536-well plates using the Acumen laser scanning plate cytometer (TTP LabTech). Validation of this assay and a detailed protocol have been described.
NCGC Assay Protocol Summary:
GR-GFP U2OS cells were maintained in DMEM with Glutamax and high glucose, 1% v/v penicillin-streptomycin, and 0.5 mg/mL Geneticin. For cell culture, 10% […] fetal bovine serum (FBS) was used (Invitrogen #26140-079). For cell plating 10% dextran, charcoal-stripped FBS (Hyclone SH30068.03) was used. U2OS cells were trypsin treated, suspended in medium, and passed through a 40 um basket filter. The cells were seeded at 600 cells/5 uL/well into clear-bottom black sided 1536-well plates and incubated for approximately 20 hrs, 37degC, 5%, CO2 in a tissue culture incubator. Twenty-three nL of compound was delivered by pin tool and the plates were incubated as above for 2 hrs. The compounds were tested as a 7-point titration ranging from 46 uM to 0.6 nM. The cells were fixed using the Kalypsys Washer/Dispenser station. The fixing protocol involved aspiration of the cell media, addition of 6 uL/well of PBS, aspiration of PBS, addition of 5uL/well of 100% methanol, aspiration of methanol, and addition of 3 uL/well PBS with 1.5 uM propidium iodide (PI). The plates were read by the Acumen Explorer using a 1 x 8 um scan of the whole well area. PI fluorescence triggered the collection of PI and GFP signals. A nuclei population was defined by a 10 to 100 um width and depth filter that eliminated small and large fluorescent particles. Two subpopulations of nuclei were then defined by peak intensity of GFP fluorescence to obtain translocated and untranslocated objects. The number of translocated objects was used for data normalization.
Keywords: NIH Roadmap, MLSCN, MLI, MLSMR, sOGT, qHTS, NCGC
In the case of CC(=O)O[C@@H](C)C[N+](C)(C)C, the Potency is reported as > 46 µM and > 20.6 µM. Work on CN(Cc1ccco1)c1ncnc2ccc(-c3ccc4c(c3)OCO4)cc12 yielded a Potency greater than 46 µM. For COc1ccccc1CNc1cc(-c2cccc(C#N)c2)ncn1, the Potency was greater than 46 µM. CN(C)C(=O)c1ccc(-c2nccc(N(C)Cc3ccco3)n2)cc1 showed a Potency greater than 46 µM. Work on COCCn1c(=O)c(-c2cccs2)nc2cnc(OC)nc21 yielded a Potency greater than 9.22 µM. Work on COc1cccc(-c2nc(NCc3ccccc3OC)c3ccccc3n2)c1 yielded a Potency greater than 46 µM. In the case of Cc1nc2cnc(N(C)C)nc2n(C)c1=O, the Potency is reported as greater than 9.22 µM. CN1CCN(c2ncc3nc(-c4cn(C)c5ccccc45)c(=O)n(C)c3n2)CC1 was tested, and the Potency was greater than 9.22 µM. In the case of O=c1c(-c2cccs2)nc2cncnc2n1Cc1ccc(F)cc1, the Potency is reported as greater than 9.22 µM. Work on O=c1c(-c2ccc(F)cc2)nc2cnc(Nc3ccccc3)nc2n1Cc1cccs1 yielded a Potency greater than 9.22 µM. FC(F)(F)c1ccccc1-c1cncnc1-n1ccnc1 showed a Potency greater than 46 µM. O=c1c(CCc2ccccc2)nc2cncnc2n1Cc1ccccc1Cl gave a Potency greater than 46 µM. With COc1ccccc1CNc1nc(-c2cccc(C#N)c2)nc2ccccc12 the Potency was greater than 46 µM. COCCNc1nc(-c2ccccc2C)nc2ccccc12 showed a Potency greater than 46 µM. Compound COc1ncc2nc(-c3ccc(F)cc3)c(=O)n(C[C@H]3CCCO3)c2n1 has a Potency greater than 9.22 µM. COc1cc2c(cc1OC)C(=O)Cc1ccc3c(c1CN(C)CC2)OCO3 gave a Potency greater than 46 µM. In the case of O=c1c(-c2ccc(F)cc2)nc2cncnc2n1-c1ccccc1, the Potency is reported as greater than 9.22 µM. Cc1ccccc1-c1ccc2ncnc(NCc3cccs3)c2c1 gave a Potency greater than 46 µM. Work on COc1ccc(-n2c(=O)c(-c3cccc(Cl)c3)nc3cncnc32)cc1 yielded a Potency greater than 9.22 µM. COc1ncc2nc(-c3ccc(Cl)cc3)c(=O)n(-c3ccccc3)c2n1 showed a Potency greater than 9.22 µM. CN1CCN(c2ncc3nc(-c4cn(C)c5ccccc45)c(=O)n(-c4ccccc4)c3n2)CC1 was tested, and the Potency was greater than 9.22 µM. In the case of CS(=O)(=O)Nc1cccc(-c2ccc3ncnc(N4CCOCC4)c3c2)c1, the Potency is reported as greater than 46 µM. Compound O=c1c(-c2ccc(Cl)cc2)nc2cnc(N3CCNCC3)nc2n1Cc1ccc(F)cc1 has a Potency greater than 9.22 µM. With Cc1nc2cncnc2n(-c2ccccc2)c1=O the Potency was greater than 9.22 µM. For CC12CC[C@@H]3c4ccc(OS(=O)(=O)O)cc4CC[C@H]3C1CCC2=O (stereo not given in full), the Potency was greater than 20.6 µM. In the case of Cc1cnc(CNc2ccnc(-c3ccccc3C)n2)cn1, the Potency is reported as greater than 46 µM. CCN(CC)CCC[C@H](C)Nc1ccnc2cc(Cl)ccc12 was tested, and the Potency was > 46 µM and > 20.6 µM. Work on COc1cccc(-c2ccc3ncnc(N4CCOCC4)c3c2)c1 yielded a Potency greater than 46 µM. For O=c1c(CCc2ccccc2)nc2cnc(N3CCOCC3)nc2n1Cc1ccc(F)cc1, the Potency was greater than 9.22 µM. Cn1c(=O)c(CCc2ccccc2)nc2cnc(Nc3ccccc3)nc21 showed a Potency greater than 9.22 µM. In the case of COc1ncc2nc(-c3ccc(F)cc3)c(=O)n(Cc3cccs3)c2n1, the Potency is reported as greater than 9.22 µM. Work on CS(=O)(=O)Nc1cccc(-c2cncnc2NCc2cccnc2)c1 yielded a Potency greater than 46 µM. For COc1ccccc1-c1ccc2ncnc(Nc3ccccc3)c2c1, the Potency was greater than 46 µM. COc1ccc(CNc2nc(-c3cccc(NS(C)(=O)=O)c3)nc3ccccc23)c(OC)c1 gave a Potency greater than 46 µM. COc1ccc(CNc2ncnc3ccc(-c4ccc5c(c4)OCO5)cc23)c(OC)c1 gave a Potency greater than 46 µM. COc1ccccc1CNc1ccnc(-c2ccccc2OC)n1 gave a Potency greater than 46 µM. Work on CN1CCN(c2ncc3nc(-c4cn(C)c5ccccc45)c(=O)n(CCc4ccccc4)c3n2)CC1 yielded a Potency greater than 9.22 µM. Compound COc1cccc(-c2nc(Nc3ccncc3)c3ccccc3n2)c1 has a Potency greater than 46 µM. Work on Cc1ccccc1-c1ccc2ncnc(NCc3cccnc3)c2c1 yielded a Potency greater than 46 µM. With COc1ccc2[nH]cc(CCNc3ccnc(-c4ccccc4Cl)n3)c2c1 the Potency was greater than 46 µM.
